The text below walks through data of PubChem BioAssay AID1259422 (The Scripps Research Institute Molecular Screening Center, 2018).

Hit rate of the full screen: of about 640,000 compounds, about 9,300 (1.5%) were called active. No stated cut-off is given here; in the data, active means inhibition above about 32%; inactive means the rest. Shown is part of a subset that was picked to be rich in actives.

A short description of the assay: TEAD-YAP interaction inhibition, primary screen, TEAD-YAP interaction inhibitor project, luminescence, HEK-TIYL cells (AID 1259422).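 Further: 0% = median of test compound wells and 100% = reference inhibitor wells.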 The note with it: TEAD-Gal4/YAP UAS-luciferase luminescence, at 9.12 µM, hits give high values.
For the molecule `CCCCN(C)Cc1c(O)c(Cl)cc2c(C)cc(=O)oc12`, the inhibition was 6.72% (inactive).

In the case of `O=C(c1cn2c(n1)sc1ccccc12)N1CCCC1`, the inhibition is 37.1% (active).

In the case of `COc1cccc(/C=N/Nc2nc(=O)[nH]nc2C)c1OC`, the inhibition was -7.82% (inactive).

With `COC(=O)c1c(OCCN2CCCC2=O)cc(=O)n2c1CCN(CC(C)C)CC2`, the inhibition is -5.77% (inactive).

Take `Cc1cccc(NC(=O)c2ccc(F)c(S(=O)(=O)N(C)C3CCCCC3)c2)c1`: the inhibition is -12.6% (inactive).

Consider `COc1ccc(Cl)cc1Nc1nc(N2CCOCC2)c2ccccc2n1`, for which the inhibition was 15.6% (inactive).

As to `C/C(=C\C(=O)ONC(=O)c1ccccc1)NCc1ccccc1`, the inhibition was -18.2% (inactive).

Turning to `CCOc1ccc(C(C)NC(=O)Cc2ccccc2)cc1` (configuration not stated), the inhibition is 13.1% (inactive).

For `Cc1cc(Cl)cc(Cl)c1OCCOCCN(C)CCO`, the inhibition is 3.38% (inactive).

With `CC(C)C(=O)N=C1N=C2C=CC(Cl)=CN2Cc2ccccc21`, the inhibition was -43.4% (inactive).

`CC(C)(C)c1ccc(NC(=O)CSc2cccc[n+]2[O-])cc1`: the inhibition is -49.2% (inactive).

As to `O=C(NCc1ccco1)c1ccc(N2CC3CC(C2)c2cccc(=O)n2C3)c(NC(=S)Nc2ccc(Cl)cc2Cl)c1` (configuration not stated), the inhibition was -0.4% (inactive).

Take `CN1CCN(c2ccc(-c3cc(Nc4ccc(N5CCOCC5)cc4)nc(N)n3)cc2)CC1`: the inhibition was 64.9% (active).

Take `CCOC(=O)N1CCc2c(sc(NC(=O)c3ccc([N+](=O)[O-])s3)c2C#N)C1`: the inhibition is 3.38% (inactive).

For the molecule `COc1cc2c(cc1/C=C1/NC(=O)N(Cc3ccccc3Cl)C1=O)OCO2`, the inhibition is -0.77% (inactive).

For `C=C(C)CONC(=O)c1cnc2scc(C(C)(C)C)n2c1=O`, the inhibition is -7.08% (inactive).

For `COc1cc(C(=O)N/N=C/c2cccs2)ccc1O`, the inhibition is 2.59% (inactive).

With `COc1ccccc1NC1=NC(c2ccc(Cl)cc2)N=C(N)N1` (configuration not stated), the inhibition was 40.4% (active).

Regarding `COc1cc(Nc2nc(Nc3nccc4ccccc34)nc3c2ncn3-c2ccsc2)cc(OC)c1OC`, the inhibition was 12.9% (inactive).

For `Cc1ccc(C2CC(=O)C3=C(C2)Nc2ccccc2N(C(=O)C(F)(F)F)C3c2cccc(Br)c2)cc1` (configuration not stated), the inhibition was 7.36% (inactive).

Take `O=C(CCCN1CCc2ccccc2C(O)(c2ccccc2)C1)c1ccc(F)cc1` (configuration not stated): the inhibition is -4.26% (inactive).

As for `COc1ccc(-n2cnc3cc(C(=O)NCc4ccccc4OC)ccc32)cc1`, the inhibition is 4% (inactive).

Take `COc1ccccc1N1CCN(S(=O)(=O)c2cc(C)ccc2OC)CC1`: the inhibition is -9.44% (inactive).

In the case of `NC(=O)C1(N2CCCCC2)CCN(C(=O)Nc2ccc(Cl)cc2)CC1`, the inhibition is 3.68% (inactive).

Turning to `CCN1/C(=C/c2ccc3ccc(C)cc3[n+]2CC)Sc2ccccc21`, the inhibition was 87.4% (active).

With `Cc1nc(NC(=O)c2ccoc2C)sc1C`, the inhibition was -21.2% (inactive).

With `S=c1[nH]nc(N2CCOCC2)n1Cc1ccccc1`, the inhibition was 2.61% (inactive).

As to `O=C(CN1C(=O)c2ccccc2S1(=O)=O)N1CCc2ccccc21`, the inhibition was 73.9% (active).

As to `Cc1ccc(-c2nc(-c3ccccc3Cl)no2)cc1`, the inhibition was -58.6% (inactive).

`CCOc1ccc(C(=O)O/N=C(\N)c2ccc(OC)cc2)cc1OCC`: the inhibition was -6.66% (inactive).

As to `Cn1c(=O)n(C)c2cc(/C=C3/SC(=Nc4ccc(F)cc4)NC3=O)ccc21`, the inhibition was -33.4% (inactive).

Consider `O=C(Nc1ccc2[nH]ncc2c1)c1ccnc(OC2CCN(Cc3ccccc3)CC2)c1`, for which the inhibition is 82% (active).

Take `COc1ccc(-c2cn3ccc(C)cc3n2)cc1`: the inhibition was 90.6% (active).

As for `Cc1csc(=Nc2ccccc2)n1C1CCCC1`, the inhibition is -5.23% (inactive).

Take `CCNc1nc(NCCc2ccc(OC)cc2)c2ncn(Cc3ccc(C(F)(F)F)cc3)c2n1`: the inhibition is 12.1% (inactive).

Turning to `Cc1ccc(-c2cnn3c(NCc4ccc5c(c4)OCO5)ccnc23)cc1`, the inhibition is -8.18% (inactive).

Turning to `CCCC(=O)Nc1ccccc1C(=O)O`, the inhibition was -0.09% (inactive).

As to `CCN1C(=O)/C(=C\c2cc(C)n(-c3ccccc3)c2C)C(C(=O)OC)=C1C`, the inhibition was 36.6% (active).

Take `CCc1ccccc1N1C(=O)NC(=O)/C(=C\c2cc(C)n(-c3cccnc3)c2C)C1=O`: the inhibition is -3.42% (inactive).

On to `Cc1ccc(C(=O)NCCNc2ccc([N+](=O)[O-])cc2Cl)cc1`, for which the inhibition was 34.1% (active).

For `Cc1cnc(Nc2ccc(N3CCOCC3)cc2)nc1Nc1ccccc1-c1ncn[nH]1`, the inhibition is 68.8% (active).

Turning to `CCOC(=O)N1CCN(C(=O)CC2C(=O)NCCN2Cc2ccccc2C)CC1` (configuration not stated), the inhibition was 4.23% (inactive).

As to `O=C(NCc1ccc2c(c1)OCO2)c1cccnc1SCc1cccc(Br)c1`, the inhibition is 10.6% (inactive).

On to `O=C(Nc1ccc(Br)cc1)c1cc2ccccc2c(=O)o1`, for which the inhibition was -8.82% (inactive).

For `O=C(NCC1CCCN(Cc2nc(-c3ccccc3)cs2)C1)c1cccs1` (configuration not stated), the inhibition is 9.19% (inactive).

Regarding `Cc1ccc(-n2ncc(C(=O)O)c2-n2cccc2)cc1`, the inhibition is 1.07% (inactive).

For `CCC(C)c1ccccc1NC(=O)C(C)Cl` (configuration not stated), the inhibition is -3.45% (inactive).

Take `O=[N+]([O-])c1cccc(S(=O)(=O)NNc2ccccc2)c1`: the inhibition is 2.84% (inactive).

For `COc1ccc(C(=O)COC(=O)COc2ccccc2C#N)c(OC)c1`, the inhibition was 7.04% (inactive).

For `Cc1nc(N2CCC(NCC(F)(F)F)CC2)nc2cc3c(cc12)CCC3`, the inhibition is -15.4% (inactive).

For `O=C(CNC(=O)c1ccc(Br)o1)OCC(=O)c1ccc(Br)cc1`, the inhibition is 4.37% (inactive).

`Cc1cnc(Nc2ccncc2)nc1Nc1ccc(Oc2ccccc2)cc1`: the inhibition is 45.7% (active).

Take `CCOC(=O)C1CCN(c2nc(-c3cccnc3)nc3c2CN(S(C)(=O)=O)CC3)CC1`: the inhibition is 9.38% (inactive).

Turning to `COCCn1nnnc1CN(Cc1ccco1)CC1CCCO1` (configuration not stated), the inhibition was -5.83% (inactive).

For `Cc1cc(CNC(=O)c2cc(COc3ccc4ncccc4c3)on2)nn1C`, the inhibition was 12.1% (inactive).

Turning to `COc1cccc(CNC(=O)c2[nH]c3cc(-c4cn[nH]c4)ccc3c2CN(C)Cc2ccccc2)c1`, the inhibition was -12.2% (inactive).

Turning to `CNC(=O)c1ccccc1Nc1cc(Nc2ccc(N3CCOCC3)cc2OC)ncc1F`, the inhibition is 6.22% (inactive).

For the molecule `CSc1cccc(Nc2nc3ccccc3n3cnnc23)c1`, the inhibition was -29.4% (inactive).

Consider `N#Cc1c(NC(=O)c2cc([N+](=O)[O-])ccc2Cl)sc2c1CCC2`, for which the inhibition is 32.6% (active).

Turning to `CC(=O)Nc1ccc(C(=O)N2CCN(c3cccc(Cl)c3)CC2)cc1`, the inhibition was -15.7% (inactive).

For the molecule `CN1N=C(C(F)(F)F)/C(=N/OC(=O)c2ccc(Cl)cc2Cl)C1=O`, the inhibition is 6.23% (inactive).

`NC(=O)c1cc(NC(=O)C(F)(F)F)cc(C(N)=O)c1`: the inhibition was -9.16% (inactive).

A word on the inhibition: it is the change of the read-out against control, counted positive when it falls.
